About 230 (23%) of roughly 1,000 compounds were called active. Not shown: some 1% with an inconclusive outcome. No rule for the calls is given here. This is one part of the list. Results with a measured potency or affinity are listed apart.

This test deals with Long-chain-fatty-acid--AMP ligase FadD28 (Mycobacterium tuberculosis (strain ATCC 25618 / H37Rv)) (UniProt P9WQ59). In words: inhibitors of FadD28 bisubstrate probe binding, dose response, biochemical, fluorescence polarization, cherry-pick (AID 624273). As to conditions: series mostly up to 50 µM. On the technique in general: Polarisation of emitted light reports the rotation of a fluorescent probe.
Sequence of Long-chain-fatty-acid--AMP ligase FadD28 (Mycobacterium tuberculosis (strain ATCC 25618 / H37Rv)) (P9WQ59 whole entry, looked up): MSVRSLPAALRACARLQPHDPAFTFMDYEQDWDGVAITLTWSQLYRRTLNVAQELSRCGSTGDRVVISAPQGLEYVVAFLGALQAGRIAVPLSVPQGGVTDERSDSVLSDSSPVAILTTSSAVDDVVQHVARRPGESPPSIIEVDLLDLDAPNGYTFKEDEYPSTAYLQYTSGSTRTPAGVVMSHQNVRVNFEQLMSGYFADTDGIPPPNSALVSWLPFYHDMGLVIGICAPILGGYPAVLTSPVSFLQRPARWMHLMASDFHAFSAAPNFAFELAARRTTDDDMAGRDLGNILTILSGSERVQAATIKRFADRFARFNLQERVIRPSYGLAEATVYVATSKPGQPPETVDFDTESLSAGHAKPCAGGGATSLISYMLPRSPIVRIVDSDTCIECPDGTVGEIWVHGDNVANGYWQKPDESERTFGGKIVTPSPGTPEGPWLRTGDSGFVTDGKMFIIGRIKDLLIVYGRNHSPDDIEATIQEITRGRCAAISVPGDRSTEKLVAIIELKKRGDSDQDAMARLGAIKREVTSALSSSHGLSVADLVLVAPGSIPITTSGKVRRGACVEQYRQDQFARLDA
Regarding `Cc1ccc(S(=O)(=O)Nc2cccc3c2O[C@@H](CN(C)C(=O)Nc2ccc4c(c2)OCO4)[C@H](C)CN([C@@H](C)CO)C3=O)cc1`, the call was inactive.

`CCCc1cc(=O)[nH]c(SCc2ccc(C#N)cc2)n1`: the call was inactive.

Consider `COc1ccccc1-c1cnc(C(O)c2cc(C)c(OC)c(C)c2)[nH]1` (centres undefined), for which the compound was classed as inactive.

As for `O=C(NNC(=O)C1CC1)Nc1ccc(Cl)cc1`, the result was inactive.

Turning to `O=C(NCCN1CCN(c2ccccc2F)CC1)c1cccn2c(=O)c3ccccc3nc12`, the compound was classed as inactive.

Consider `CCOc1ccc(OCCNC2CCCC2)cc1`, for which the outcome was inactive.

With `CC(C)(C)C1CCc2c(sc(NC(=O)C3CCCO3)c2C(N)=O)C1` (centres undefined), the compound was classed as inactive.

Turning to `O=C(O)Cn1c(CCS(=O)(=O)c2ccc(Br)cc2)nc2ccccc21`, the compound was classed as inactive.

`COc1ccc(-c2cc(C(F)(F)F)c3c(=O)n(-c4ccccc4)[nH]c3n2)cc1`: the compound was classed as inactive.

As to `O=C(CSc1ccc(Cl)cc1)NC1=NN(c2ccccc2)C(=O)C1`, the compound was called inactive.

Consider `C[C@@H]1CN([C@H](C)CO)C(=O)c2cc(NC(=O)Nc3ccc(C(F)(F)F)cc3)ccc2O[C@H]1CN(C)S(=O)(=O)c1ccccc1`, for which the compound was called inactive.

In the case of `N#CCCN(CCC#N)C(=O)C1c2ccccc2Oc2ccccc21`, the result was inactive.

For the compound `CCCCCCn1cc(C(=O)O)c(=O)c2cc(F)c(N3CCN(C)CC3)cc21`, the compound was classed as inactive.

Turning to `O=C(NNC(=O)C1CC=CCC1)c1ccccc1Cl` (centres undefined), the compound was called inactive.

In the case of `COc1ccc(CCNC(=O)CSc2nc3[nH]ncc3c(=O)n2-c2ccc(Cl)cc2Cl)cc1OC`, the compound was classed as inactive.

As for `O=C(CSc1nnc(CNc2ccc(Cl)cc2)o1)Nc1nc2c(s1)CCCC2`, the compound was called inactive.

For `COCC(C)N=Cc1c(O)[nH]c2ccccc12` (centres undefined), the call was inactive.

In the case of `CC1=C(C(=O)OCCCBr)C(c2ccc3c(c2)OCO3)NC(=O)N1` (centres undefined), the compound was classed as inactive.

For `CN1CC(C(=O)c2ccc(Cl)cc2)C(c2ccc(N(C)C)cc2)C1` (centres undefined), the outcome was inactive.

For `CC(=O)Oc1ccc(-c2nc(-c3cccnc3)no2)cc1`, the outcome was inactive.

For `COc1ncnc(-c2ccccc2)c1-c1ccccc1`, the compound was classed as inactive.

For the compound `COCC(=O)Nc1ccc(Br)cc1C`, the outcome was inactive.

For `O=C(CN1C(=O)/C(=C/c2ccco2)SC1=S)NC1CCS(=O)(=O)C1` (centres undefined), the compound was classed as inactive.

`COc1ccc(/C=C2\SC(=O)N(CC(=O)Nc3ccccc3O)C2=O)cc1OC`: the compound was classed as inactive.

Turning to `COc1ccc(C(=O)Nc2ccncc2)cc1OC`, the result was inactive.

As for `COc1cc(/C=N/n2c(COc3ccccc3)n[nH]c2=S)cc(OC)c1OC(C)=O`, the compound was called inactive.

As to `O=C(NCCS(=O)(=O)N1CCN(c2cccc(Cl)c2)CC1)c1cc(=O)c2ccccc2o1`, the outcome was inactive.

On to `COc1cc2cc(C(N)=O)c(N)nc2cc1OC`, for which the call was inactive.

For `Cc1nc(-c2cccs2)ccc1C(=O)O`, the compound was called inactive.

On to `COCCCNC(=S)N/N=C/c1cccc(OC)c1O`, for which the outcome was inactive.

Turning to `O=[N+]([O-])c1cccc(/C=N/n2c(C3CCCCC3)n[nH]c2=S)c1`, the outcome was inactive.

`CC1CCN(S(=O)(=O)c2ccc(C(=O)Nc3nnc(C4=COCCO4)o3)cc2)CC1`: the result was inactive.

On to `CCN(CC)S(=O)(=O)c1ccc(NC(=O)COC(=O)c2ccc(Br)o2)cc1`, for which the call was inactive.

For `O=C(COC(=O)c1cccc(S(=O)(=O)N2CCCC2)c1)Nc1cccc(Br)c1`, the outcome was inactive.

In the case of `O=C(CSc1nnnn1-c1ccccc1)Nc1nsc(-c2ccc(Cl)cc2)n1`, the call was inactive.

As for `Cc1cc(S(=O)(=O)N(Cc2cccs2)Cc2ccccc2F)ccc1-n1cnnn1`, the call was inactive.

As for `CCNS(=O)(=O)c1cc(OC)c(Cl)cc1OC`, the compound was called inactive.

As to `O=C(Nc1nc(COc2ccccc2)cs1)c1ccccc1F`, the result was inactive.

For `COc1ccc(CNC(=O)CN(Cc2ccc(OC)cc2)C(=O)CCC(=O)Nc2nccs2)cc1`, the outcome was inactive.

Take `COc1cc(Cl)ccc1NC(=O)COc1ccccc1C(=O)N1CCN(c2ccc(O)cc2)CC1`: the result was inactive.

Take `CCCN1C(=O)c2ccccc2NC1c1ccc(Cl)cc1` (centres undefined): the call was inactive.

Regarding `CC(=O)c1cccc(NC(=O)CN(c2cccc(F)c2)S(C)(=O)=O)c1`, the compound was classed as inactive.

Consider `COc1ccc(CNC(=O)COc2ccc(OC)cc2)cc1`, for which the call was inactive.

On to `COc1cccc(CNC(=O)CN(C)S(=O)(=O)c2cnc[nH]2)c1`, for which the result was inactive.

With `COc1cccc(-c2cc(C(=O)Nc3ccncc3)c3ccccc3n2)c1`, the compound was classed as inactive.

`COc1cnc(-c2cccc(C(F)(F)F)c2)c(NC(=O)c2cc3ccccc3s2)n1`: the result was inactive.

For the compound `CCOc1ccc(N=Nc2c(C)[nH]n(-c3ccccc3)c2=O)cc1`, the result was inactive.

`O/N=C1\CC/C(=N\O)c2nn(-c3ccccc3Cl)nc21`: the outcome was inactive.

With `O=C(CN1C(=O)NC2NC(=O)NC21)NC1CCCCC1` (centres undefined), the outcome was inactive.

As to `COc1ccc(C(=O)/C(C#N)=N/Nc2cccc([N+](=O)[O-])c2)cc1`, the outcome was inactive.

As to `Cc1ccc(C(=O)COC(=O)c2cccc(NC(=O)c3ccc([N+](=O)[O-])cc3[N+](=O)[O-])c2)cc1`, the outcome was inactive.

Regarding `N#Cc1c(-c2ccccc2)c(-c2ccccc2)nn(CC(=O)NNC(=O)Nc2ccc(Cl)c(Cl)c2)c1=O`, the outcome was inactive.

For `N/C(=N\OC(=O)COc1ccc2ccccc2c1)c1ccncc1`, the compound was called inactive.

For the compound `COC(=O)c1c(-c2ccc(C)cc2)csc1NC(=O)C1CC=CCC1C(=O)O` (centres undefined), the compound was classed as inactive.

On to `Cc1ccc([N+](=O)[O-])cc1N=Nc1c(-c2ccc([N+](=O)[O-])cc2)[nH]n(C(N)=S)c1=O`, for which the call was inactive.

As to `CCc1noc(C)c1C(=O)Nc1cc(S(=O)(=O)N2CCOCC2)ccc1OC(C)C`, the result was inactive.

Take `CCOC(=O)N1CCN(C2CC(=O)N(c3ccc(F)cc3)C2=O)CC1` (centres undefined): the result was inactive.

In the case of `C[C@@H]1CN([C@H](C)CO)C(=O)c2cc(NC(=O)Nc3ccc(C(F)(F)F)cc3)ccc2O[C@H]1CN(C)S(=O)(=O)c1ccc(Cl)cc1`, the compound was classed as inactive.

In the case of `Cc1cc(=O)oc2c(CN3CCN(CCO)CC3)c(O)ccc12`, the outcome was inactive.

As for `Cc1cccc(C(=O)NNS(=O)(=O)c2ccc(F)cc2)c1O`, the compound was called inactive.

Regarding `O=C(NNC(=O)c1ccc([N+](=O)[O-])cc1)c1ccc(NS(=O)(=O)c2cccs2)cc1`, the result was inactive.

Turning to `COc1cc(NC(=O)COC(=O)CC2CC3CCC2C3)cc(OC)c1` (centres undefined), the compound was classed as inactive.

Regarding `CCSc1ccccc1C(=O)Nc1cc(C)on1`, the result was inactive.

On to `COC(=O)c1cc(C(=O)OCC(=O)NC2CCCC2)cc([N+](=O)[O-])c1`, for which the call was inactive.

Regarding `COc1cccc(C(=O)OCC(=O)NC(=O)NC2CCCC2)c1O`, the compound was classed as inactive.

With `CC(=O)NC(CCS(C)(=O)=O)C(=O)N1CCc2ccccc21` (centres undefined), the compound was called inactive.

For `COc1cccc(OCc2cc(C(=O)N(C)CCOc3ccc(C)cc3)no2)c1`, the result was inactive.

As for `CC(C)=NOc1cc(NC(=O)CCl)cc([N+](=O)[O-])c1`, the call was inactive.

As to `C/C(=N\NC(=O)COc1ccccc1)c1ccc(O)cc1`, the compound was called inactive.

Take `Nc1nnnn1/N=C/c1cc(Cl)cc(Cl)c1O`: the compound was classed as inactive.

In the case of `O=C(O)Cn1c2ccccc2c2n[nH]c(=S)nc21`, the result was inactive.

Take `CCOC(=O)c1cc(NC(=O)c2ccc(Cl)cc2)c(=O)n2c1oc1ccc(Cl)cc12`: the compound was called inactive.

For `S=c1nc[nH]c2c1sc1nc(-c3ccccc3)c3c(c12)CCCC3`, the outcome was inactive.

As for `CCn1c(SCC(=O)Nc2ccc(N3CCOCC3)cc2)nnc1-c1ccncc1`, the compound was called inactive.

Consider `Cc1ccc(C)c(NS(=O)(=O)c2ccc(NC(=O)CSc3ccc(Cl)cc3)cc2)c1`, for which the outcome was inactive.

Take `Cc1ccc(OCc2nc(-c3ccccn3)no2)cc1`: the outcome was inactive.

In the case of `COc1ccc(CCNC(=O)c2ccc(NS(=O)(=O)c3ccc4[nH]c(=O)[nH]c4c3)cc2)cc1`, the result was inactive.

Consider `COc1ccc(CCNC(=O)c2ccccc2NS(=O)(=O)c2c(F)cccc2F)cc1`, for which the result was inactive.

As for `CCC(C)(C)NC(=O)CN(C(=O)CCC(=O)Nc1nccs1)c1ccc2c(c1)OCO2`, the outcome was inactive.

With `COc1ccc(COc2ccc3c(C)cc(=O)oc3c2)cc1`, the outcome was inactive.

With `Cc1ccc(S(=O)(=O)N(C)CC(=O)OCC(=O)NC(=O)Nc2ccc3c(c2)OCCO3)cc1`, the call was inactive.

`CCOC(=O)c1ccc(NC(=O)c2nc[nH]c2C(=O)N(CC)CC)cc1`: the compound was called inactive.

Turning to `COc1ccc(S(=O)(=O)N2CCC(C(=O)NCCC(=O)NCc3ccncc3)CC2)cc1`, the outcome was inactive.

As for `O=C(NCc1ccc(F)cc1)C(Cc1ccccc1)NS(=O)(=O)c1cccs1` (centres undefined), the call was inactive.

Consider `Cc1ccc(C)c(NC(=O)C(CC(=O)O)Cc2ccccc2)c1` (centres undefined), for which the result was inactive.

With `COC(=O)[C@H](Cc1ccccc1)NC(=O)NCc1ccc(C)cc1`, the result was inactive.

Take `O=C(NC(Cc1ccccc1)C(=O)O)C1CCN(S(=O)(=O)c2ccccc2C(F)(F)F)CC1` (centres undefined): the compound was classed as inactive.

With `C[C@H](CO)N1C[C@H](C)[C@H](CN(C)S(=O)(=O)c2cn(C)cn2)Oc2ccc(NC(=O)Nc3ccc(C(F)(F)F)cc3)cc2CC1=O`, the call was inactive.

`NC(Cc1ccccc1)c1nn[nH]n1` (centres undefined): the result was inactive.

Consider `CN1CCN(NC(=O)c2ccc(S(=O)(=O)N3CCCCCC3)cc2)CC1`, for which the compound was classed as inactive.

As to `CC(=O)c1ccc(Oc2cc(-c3ccccc3)nc(-c3ccccc3)n2)cc1`, the call was inactive.

Turning to `O=C(O)c1cc2ccccc2cc1Nc1ccccc1`, the outcome was inactive.

For `CCN(CC)CCCn1c(=S)[nH]c2cc(Cl)ccc2c1=O`, the compound was called inactive.

Take `COC1=CC(=O)OC(CCc2ccc3c(c2)OCO3)C1` (centres undefined): the outcome was inactive.

On to `Cc1ccc(C(=O)n2nc(C#N)c(C#N)c2N)cc1`, for which the outcome was inactive.

In the case of `N#Cc1ccc(OCC(=O)OCC(=O)Nc2ccc(N3CCOCC3)cc2)cc1`, the outcome was inactive.

In the case of `CC(=O)N1CCN(c2ccc(NC(=O)c3ccc(C(C)(C)C)cc3)cc2)CC1`, the outcome was inactive.

As for `O=C(Sc1ccc(Cl)cc1)c1ccccn1`, the result was inactive.

On to `Cn1c(N)c(S(=O)(=O)N2CCN(c3ccccc3Cl)CC2)c(=O)n(C)c1=O`, for which the compound was called inactive.

With `O=[N+]([O-])c1ccc(N2CCCCCC2)c2nonc12`, the call was inactive.

As for `CCc1c(C)sc(NC(=O)C2CC2c2ccccc2)c1C(N)=O` (centres undefined), the compound was classed as inactive.

As to `O=C(/C=C/c1ccc([N+](=O)[O-])cc1)/C=C/c1ccco1`, the compound was classed as inactive.

Consider `Cc1c(C(=O)C(=O)N2c3ccccc3CC2C)c2ccccc2n1C` (centres undefined), for which the compound was classed as inactive.

Regarding `C=CCn1c(C)csc1=Nc1ccc(C(C)=O)cc1`, the outcome was inactive.

The values are drawn from PubChem BioAssay AID624273 (Broad Institute, 2012).
